# About 2,200 (0.71%) of roughly 310,000 compounds showed an effect of 50% or more. The effect is printed as a negative number. The entries come from a sample that favours strong results as a whole.
# Target: human ether-à-go-go-related gene (hERG) potassium channel (human, UniProt Q12809)
# Experiment: primary screen, population patch clamp on CHO cells stably expressing hERG; higher = less effect of the substance
# Sequence of human ether-à-go-go-related gene (hERG) potassium channel (Q12809 whole entry, looked up): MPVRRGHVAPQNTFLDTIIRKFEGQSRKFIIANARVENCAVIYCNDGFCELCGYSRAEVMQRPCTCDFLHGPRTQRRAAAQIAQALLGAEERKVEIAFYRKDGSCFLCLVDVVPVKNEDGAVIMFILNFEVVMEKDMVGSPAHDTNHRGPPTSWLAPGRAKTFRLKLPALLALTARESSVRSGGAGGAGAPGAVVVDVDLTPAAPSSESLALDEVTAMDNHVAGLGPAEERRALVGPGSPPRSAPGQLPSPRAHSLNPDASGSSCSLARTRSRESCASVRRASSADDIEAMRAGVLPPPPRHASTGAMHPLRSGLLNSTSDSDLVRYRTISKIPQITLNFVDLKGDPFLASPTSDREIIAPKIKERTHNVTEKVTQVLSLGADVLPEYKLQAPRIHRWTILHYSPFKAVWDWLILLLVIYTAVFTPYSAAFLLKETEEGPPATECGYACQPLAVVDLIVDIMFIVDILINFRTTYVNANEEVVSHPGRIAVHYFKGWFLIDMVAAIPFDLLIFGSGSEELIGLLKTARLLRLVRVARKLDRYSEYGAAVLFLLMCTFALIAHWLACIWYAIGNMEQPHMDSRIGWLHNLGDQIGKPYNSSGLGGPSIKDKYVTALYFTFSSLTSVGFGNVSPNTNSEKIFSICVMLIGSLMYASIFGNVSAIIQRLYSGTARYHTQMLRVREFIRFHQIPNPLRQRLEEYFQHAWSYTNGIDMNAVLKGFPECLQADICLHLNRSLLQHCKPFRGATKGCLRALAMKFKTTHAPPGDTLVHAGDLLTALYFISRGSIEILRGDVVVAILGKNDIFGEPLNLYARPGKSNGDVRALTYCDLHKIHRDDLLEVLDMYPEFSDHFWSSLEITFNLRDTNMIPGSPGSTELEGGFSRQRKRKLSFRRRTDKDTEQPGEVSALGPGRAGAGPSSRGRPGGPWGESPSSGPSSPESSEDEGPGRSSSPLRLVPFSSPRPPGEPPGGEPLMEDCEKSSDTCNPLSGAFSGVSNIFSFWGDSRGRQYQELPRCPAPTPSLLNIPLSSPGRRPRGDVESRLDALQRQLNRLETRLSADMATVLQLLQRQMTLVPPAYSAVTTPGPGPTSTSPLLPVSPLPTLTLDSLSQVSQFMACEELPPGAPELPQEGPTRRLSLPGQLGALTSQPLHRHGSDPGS
row,Compound,"hERG current change (%, negative = inhibition) at 1uM"
1,Cc1ccccc1Nc1nc2nonc2nc1N1CCOCC1,6.45%
2,Cc1cc(Cl)cc(Br)c1OCCCCn1cncn1,-0.515%
3,Nc1nc2ccc(-c3nc4ccccc4o3)cc2s1,11.2%
4,CN(C)c1cccc(C(=O)OC(C(=O)Nc2ccc(Cl)cc2C(F)(F)F)c2ccccc2)c1 (centres unmarked),0.322%
5,O=C(c1cnn2c(C(F)(F)F)cc(-c3ccco3)nc12)N1CCCc2ccccc21,-1.81%
6,Cl.c1ccc(C(OCCN2CCNCC2)c2ccccc2)cc1,4.05%
7,COc1ccc(Cn2nnnc2C(c2ccc3ncccc3c2)N2CCN(C3CCCCC3)CC2)cc1 (centres unmarked),-79.3%
8,COc1ccc(CN2CCN(Cc3ccc(C)cc3)CC2)c(OC)c1.O=C(O)C(=O)O,-18.9%
9,CCOC(=O)N1CCc2c(sc(NC(=O)CN3CCN(C)CC3)c2C(=O)Nc2ccccc2)C1,-85.6%
10,CCN(C1CCCCC1)S(=O)(=O)CCNC(=O)c1ccccc1,2.25%
11,COc1ccc(-[n+]2c(-c3ccccc3)cc(-c3ccccc3)cc2-c2ccccc2)cc1.[O-][Cl+3]([O-])([O-])[O-],-29.2%
12,COCCN1Cc2cc3cc(C)ccc3nc2SC1=Nc1ccc(OC)cc1,9.8%
13,O=C(CCc1ccccc1)N1CCN(c2ccc([N+](=O)[O-])cc2)CC1,-67.4%
14,CCOCCN1CCN(c2c(CC)c(C)nc3cc(-c4cc(OC)cc(OC)c4)nn23)CC1,-14%
15,O=C(CSc1nnnn1-c1ccc2c(c1)OCCO2)OC1CCCCC1,6.23%
16,O=C(Cn1cc2c(n1)CCCC2)N1CCCC1,8.36%
17,C=CCN1C=C2C(=O)C(C)(OC(=O)CCC(=O)OC)C(=O)C(Br)=C2C=C1c1ccc(OC)cc1 (centres unmarked),7.67%
18,N#Cc1ccc(-c2ccc(OCC(O)CN3CCOCC3)cc2)cc1 (centres unmarked),7.69%
19,COc1ccc(CNC(=O)COC(=O)CN2C(=O)C(C)Oc3ccc(C)cc32)cc1 (centres unmarked),9.75%
20,Cc1ccc(CCNC(=O)c2ccc3nc4ccccc4c(=O)n3c2)cc1,14.3%
21,O=C(CN1CCN(Cc2ccccc2)CC1)Nc1ccc(Cl)cc1,-32.3%
22,COc1cc2c(cc1OC)CN(c1nc(CN3CCOCC3)nc3sc4c(c13)CCC(C)C4)CC2 (centres unmarked),5.29%
23,COc1ccc(C(=O)NC2CC2)cc1OC1CCN(Cc2cnn(C)c2)CC1,6.61%
24,c1ccc(CSc2ccc3nnc(-c4ccccn4)n3n2)cc1,-26.6%

row,Compound,"hERG current change (%, negative = inhibition) at 1uM"
1,CCOc1ccc(N2CC(C(=O)Nc3ccccc3N3CCOCC3)CC2=O)cc1 (centres unmarked),4.41%
2,CCCn1c(=N)c(C(=O)NC2CCCC2)cc2c(=O)n3cccc(C)c3nc21,-84.1%
3,c1ccc(-c2nc(N3CCOCC3)c3ccccc3n2)nc1,5.13%
4,O=C(c1ccc(OC2CCN(CCCc3ccccc3)CC2)cc1)N1CCCC1,-55.2%
5,COc1ccc(CN2C3CCCC2CC(NC(=O)Nc2ccccc2)C3)cc1 (centres unmarked),-64%
6,Cc1sc2ncnc(N3CCC(C(=O)N(C)CC(=O)Nc4ccccc4Br)CC3)c2c1C,-8.93%
7,CCCC(C)C(=O)OCC(=O)Nc1c(Br)cc(C)cc1Br (centres unmarked),9.86%
8,Cc1ccccc1-n1cc(-c2ccc(Br)cc2)nc1SCC(N)=O,10.3%
9,COc1ccc(OCCSc2nc(N)cc(N)n2)cc1,-5.65%
10,COc1ccc(C(CNC(=O)COc2ccc([N+](=O)[O-])cc2)N2CCCCC2)cc1 (centres unmarked),-52.1%
11,CC1CCN(CCCOc2ccc(OCc3ccccc3)cc2)CC1.O=C(O)C(=O)O,-14.1%
12,COc1ccc(NS(=O)(=O)c2ccc(/C=C/C(=O)O)cc2)cc1S(=O)(=O)N1CCOCC1,10.7%
13,COc1ccc(CC(=O)Nc2c(C(=O)N3CCN(c4ccccc4OC)CC3)oc3ccccc23)cc1OC,9.46%
14,O=c1[nH]c(CN2CC=C(c3ccccc3)CC2)nc2scc(-c3cccs3)c12,14.1%
15,O=C(Nc1ccccc1N1CCN(C(=O)c2ccc(Cl)cc2)CC1)c1cccc([N+](=O)[O-])c1,-65.2%
16,Cl.OC(COCc1ccccc1)CN1CCCC1 (centres unmarked),1.21%
17,COc1ccccc1CCNC(=O)C(=O)NCC1OCCN1S(=O)(=O)c1cc(F)ccc1F (centres unmarked),8.74%
18,CC(C)CCNC(=O)C1c2ccccc2Oc2ccccc21,-12.1%
19,CCC(CC)c1nnc(NC(=O)c2ccc(N3CCCCC3)c([N+](=O)[O-])c2)s1,-9.23%
20,CCCN1C2=NCCCN2c2ccccc21.Cl,7.07%
21,Cc1nc2ccc([N+](=O)[O-])cc2c(=O)n1Cc1ccc(Cl)cc1,10.5%
22,O=S(=O)(CCc1nnc(-c2ccc(Br)cc2)o1)c1ccc(Cl)cc1,6.04%
23,F[B-](F)(F)F.OCCC[NH+]=c1cc(-c2ccccc2)oc2ccc(Cl)cc12,-78%
